Calls of active or inactive are those of the source. Unless noted, how the calls were made is not given here.
Key:
[1] = system: XIP peptide (Xip251-270) binding; assay: small-molecule binders of XIP peptide, primary screen, biochemical, small-molecule microarray, fluorescence 635/667 nm, 0.1 µg/mL protein (AID 1182); details: fluorescent protein binding, 635 nm, higher = more signal, called active from +8 up or from −8 down
[2] = system: XIP peptide (Xip251-270); assay: small-molecule binders of XIP peptide, primary screen, biochemical, small-molecule microarray, fluorescence 635/667 nm, 0.5 µg/mL protein (AID 1183); details: small-molecule microarray binding, fluorescence 635 nm; higher = more signal
[3] = Plasmodium falciparum growth inhibition, primary screen, strain 3D7, DAPI fluorescence, 100 nL (AID 1184);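 further: parasites grown inside human red blood cells in medium with human serum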; details: P. falciparum 3D7 growth, 3 d, higher = more signal
[4] = biological target: Homeobox protein Hox-A13 (Mus musculus) (UniProt Q62424); assay: inhibitors of HoxA13-DNA binding, primary screen, biochemical, fluorescence polarization, labeled oligonucleotide (AID 1185); details: 15 min, higher = more signal, called active from +8 up or from −8 down
Homeobox protein Hox-A13 (Mus musculus), sequence (Q62424 whole entry, looked up): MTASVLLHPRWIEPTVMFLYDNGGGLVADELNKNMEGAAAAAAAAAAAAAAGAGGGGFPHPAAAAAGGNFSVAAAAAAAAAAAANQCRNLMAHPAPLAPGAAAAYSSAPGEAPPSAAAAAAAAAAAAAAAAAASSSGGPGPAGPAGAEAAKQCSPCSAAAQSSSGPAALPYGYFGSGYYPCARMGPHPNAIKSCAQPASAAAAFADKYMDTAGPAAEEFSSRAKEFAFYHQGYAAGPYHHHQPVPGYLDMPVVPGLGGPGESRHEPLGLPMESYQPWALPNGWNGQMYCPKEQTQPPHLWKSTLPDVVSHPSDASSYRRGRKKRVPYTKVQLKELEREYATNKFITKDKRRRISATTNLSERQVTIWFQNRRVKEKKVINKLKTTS

[5] = inhibitors of hydroxyurea-induced Chk1 phosphorylation, primary screen, imaging, HeLa, phospho-Chk1 antibody, percent positive cells (AID 1186); details: hydroxyurea-induced phospho-Chk1 immunofluorescence imaging, higher = more signal
[6] = inhibitors of hydroxyurea-induced Chk1 phosphorylation, primary screen, imaging, HeLa, phospho-Chk1 nuclear intensity (AID 1187); details: hydroxyurea-induced phospho-Chk1 immunofluorescence imaging, higher = more signal

C=CCC(OC(C)=O)[C@@H]1[C@@H](N(Cc2cccc3ccccc23)C(=O)Cc2ccc(F)cc2)c2cc(OCCCO)ccc2N1C(=O)Cc1ccc(OC)cc1 (stereo partly drawn)
composite z-score [1]: -0.51 (inactive) | composite z-score [2]: -0.189 | z-score [3]: -1.64 | z-score [4]: -0.902 (inactive) | z-score [5]: -0.0456 (inactive) | z-score [6]: -0.301 (inactive)

CC(C)C(CO)N1C(=O)[C@@H]2[C@H]3C(=O)OCC=C[C@H]3OC23C=CCN(Cn2nnc4ccccc42)C(=O)[C@@H]13 (stereo partly drawn)
composite z-score [1]: -0.406 (inactive) | composite z-score [2]: -0.705 | z-score [3]: -0.229 | z-score [4]: -3.05 (inactive) | z-score [5]: 0.123 (inactive) | z-score [6]: 0.11 (inactive)

COc1ccc([Si](C)(C)[C@H]2[C@H](CC(=O)N3CCC[C@H]3CO)O[C@@]3(C(=O)N(Cc4ccc(N5C(=O)c6cccc7cccc5c67)cc4)c4ccccc43)[C@@H]2C)cc1
composite z-score [1]: 0.531 (inactive) | composite z-score [2]: 0.803 | z-score [3]: -1.95 | z-score [4]: -3.9 (inactive) | z-score [5]: 0.171 (inactive) | z-score [6]: -0.4 (inactive)

CCCC[C@H]1OB(O)C[C@H]2C1=C(COc1ccccc1)Cn1c(=O)n(-c3ccccc3)c(=O)n12
composite z-score [1]: 1.9 (inactive) | composite z-score [2]: 0.286 | z-score [3]: -0.902 | z-score [4]: -7.43 (inactive) | z-score [5]: -0.309 (inactive) | z-score [6]: -0.247 (inactive)

O=C1NC(=O)C2C1C=CC(C(O)c1ccc(-c3ccccc3)s1)N2Nc1ccccn1 (stereo not drawn)
composite z-score [1]: 1.05 (inactive) | composite z-score [2]: 0.212 | z-score [3]: -0.169 | z-score [4]: -3.88 (inactive) | z-score [5]: 0.773 (inactive) | z-score [6]: -0.264 (inactive)

CC(C)C(CO)N1C(=O)[C@@H]2[C@H]3C(=O)OCC=C[C@H]3OC23C=CCN(CCN2CCOCC2)C(=O)[C@@H]13 (stereo partly drawn)
composite z-score [1]: 0.708 (inactive) | composite z-score [2]: 0.3 | z-score [3]: -0.0296 | z-score [4]: -4.54 (inactive) | z-score [5]: 0.318 (inactive) | z-score [6]: 0.436 (inactive)

COC(=O)[C@H]1N=C(c2ccc(OCCCO)cc2)O[C@H]1c1ccccc1CN=[N+]=[N-]
composite z-score [1]: 0.262 (inactive) | composite z-score [2]: 0.62 | z-score [3]: -1.79 | z-score [4]: -1.53 (inactive) | z-score [5]: 0.0721 (inactive) | z-score [6]: 0.328 (inactive)

COCCCNC(=O)[C@]1(Cc2ccccc2)N=C(c2ccc(OCCCO)cc2)O[C@@H]1c1ccccc1N=[N+]=[N-]
composite z-score [1]: 0.829 (inactive) | composite z-score [2]: 0.576 | z-score [3]: -2.7 | z-score [4]: -4.42 (inactive) | z-score [5]: -1.82 (inactive) | z-score [6]: -6.65 (inactive)

C=CC[C@]1(C(=O)N2CCOCC2)N=C(c2ccc(OCCCO)cc2)O[C@H]1c1ccccc1CN=[N+]=[N-]
composite z-score [1]: 0.349 (inactive) | composite z-score [2]: 0.836 | z-score [3]: -2.33 | z-score [4]: -4.04 (inactive) | z-score [5]: -0.552 (inactive) | z-score [6]: -0.429 (inactive)

O=C(CS)NCCCCCNC(=O)[C@@H]1C[C@@H]2C(=O)N3CCC[C@H]3C(=O)N2[C@@H]1c1ccc(O)cc1
composite z-score [1]: 0.262 (inactive) | composite z-score [2]: 0.716 | z-score [3]: 0.924 | z-score [4]: -2.66 (inactive) | z-score [5]: 0.0756 (inactive) | z-score [6]: 0.0698 (inactive)

CC(C)c1ccc(NN2C(C(O)c3ccccn3)C=CC3C(=O)N(c4ccccc4)C(=O)C32)cc1 (stereo not drawn)
composite z-score [1]: 1.17 (inactive) | composite z-score [2]: 0.69 | z-score [3]: -0.723 | z-score [4]: -4.86 (inactive) | z-score [5]: 0.236 (inactive) | z-score [6]: 0.375 (inactive)

COCCOC(=O)N1C(=O)[C@@]2(c3cc(C#CCNC(N)=O)ccc31)[C@H](C(N)=O)[C@H]1C(=O)O[C@H](c3ccccc3)[C@H](c3ccccc3)N1[C@@H]2c1ccc(OCCO)cc1
composite z-score [1]: -0.0439 (inactive) | composite z-score [2]: 0.549 | z-score [3]: 0.101 | z-score [4]: -2.08 (inactive) | z-score [5]: 0.358 (inactive) | z-score [6]: 0.489 (inactive)

COCCOC(=O)N1C(=O)[C@@]2(c3cc(C#CCNC(N)=O)ccc31)[C@H](c1ccc(OCCO)cc1)N1[C@H](c3ccccc3)[C@H](c3ccccc3)OC(=O)[C@H]1[C@@H]2C(=O)N1CCN(c2ncccn2)CC1
composite z-score [1]: -0.299 (inactive) | composite z-score [2]: 0.245 | z-score [3]: -1.91 | z-score [4]: 0.513 (inactive) | z-score [5]: -0.117 (inactive) | z-score [6]: -0.434 (inactive)

C[C@H]1NC(=O)C([C@@H](C)OCc2ccccc2)NC(=O)[C@@]23C(=O)N[C@@H](Cc4ccccc4)C2[C@H](C)[C@@]2(C)O[C@H]2C3/C=C/CC/C=C/CNC1=O (stereo partly drawn)
composite z-score [1]: 0.249 (inactive) | composite z-score [2]: -0.764 | z-score [3]: -2.74 | z-score [4]: -6.35 (inactive) | z-score [5]: -0.295 (inactive) | z-score [6]: 0.3 (inactive)

OCc1ccc(-c2cc[n+](Cc3cccc(OC(F)(F)F)c3)cc2)cc1
composite z-score [1]: 1.18 (inactive) | composite z-score [2]: 0.596 | z-score [3]: -1.63 | z-score [4]: -6.13 (inactive) | z-score [5]: 0.258 (inactive) | z-score [6]: 0.666 (inactive)

COc1cc(NN2C(C(O)c3ccc(I)cc3)C=CC3C(=O)N(C)C(=O)C32)cc(OC)c1OC (stereo not drawn)
composite z-score [1]: 1.42 (inactive) | composite z-score [2]: -0.064 | z-score [3]: -0.336 | z-score [4]: -1.63 (inactive) | z-score [5]: -0.297 (inactive) | z-score [6]: -0.449 (inactive)

O=C1CSC(c2cccc([N+](=O)[O-])c2)N1c1ccccc1 (stereo not drawn)
composite z-score [1]: 0.0504 (inactive) | composite z-score [2]: 0.143 | z-score [3]: 0.464 | z-score [4]: 1.07 (inactive) | z-score [5]: 0.0304 (inactive) | z-score [6]: -0.174 (inactive)

[N-]=[N+]=NCc1ccccc1[C@H]1OC(c2ccc(OCCCO)cc2)=N[C@@]1(Cc1ccccc1)C(N)=O
composite z-score [1]: 1.78 (inactive) | composite z-score [2]: 0.852 | z-score [3]: -0.676 | z-score [4]: -3.61 (inactive) | z-score [5]: -0.441 (inactive) | z-score [6]: -0.189 (inactive)

Source: PubChem BioAssay
